# Assay outcomes (PubChem BioAssay)
# Most compounds without a hit are left out; they make up all but 3.2% or so of the library.
# Rtt109 HAT inh: inhibitors of Candida albicans Rtt109/Vps75 histone acetyltransferase; Q5AAJ8; purified Rtt109/Vps75, ThioGlo CoA-SH fluorescence, 4 h; inhibition, % at 34.9 µM; actives 0.16% (n = 330,000); AID 540336;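 active = inhibition of at least 50% in every replicate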
# CDK5 p35 inh: blocks human CDK5/p35 kinase activity; Q00535+Q15078; Recombinant CDK5/p35, ADP-Glo luminescence, 60 min; inhibition, % at 10 µM; actives 0.01% (n = 330,000);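 active = highest replicate inhibition of at least 50% and at least 75% of replicates reaching 50%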;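 also: plate controls were DMSO neutral control for no effect and GW8510 at 10 µM for full effect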
# Target sequence (Q00535 whole entry, looked up): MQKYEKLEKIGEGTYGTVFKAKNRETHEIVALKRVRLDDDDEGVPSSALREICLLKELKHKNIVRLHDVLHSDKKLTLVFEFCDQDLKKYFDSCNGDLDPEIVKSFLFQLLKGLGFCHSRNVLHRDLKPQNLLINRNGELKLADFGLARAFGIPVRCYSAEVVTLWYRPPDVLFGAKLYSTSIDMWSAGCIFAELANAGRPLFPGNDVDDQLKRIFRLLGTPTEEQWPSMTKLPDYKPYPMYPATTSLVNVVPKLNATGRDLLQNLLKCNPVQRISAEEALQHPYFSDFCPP
# Target sequence (Q15078 whole entry, looked up): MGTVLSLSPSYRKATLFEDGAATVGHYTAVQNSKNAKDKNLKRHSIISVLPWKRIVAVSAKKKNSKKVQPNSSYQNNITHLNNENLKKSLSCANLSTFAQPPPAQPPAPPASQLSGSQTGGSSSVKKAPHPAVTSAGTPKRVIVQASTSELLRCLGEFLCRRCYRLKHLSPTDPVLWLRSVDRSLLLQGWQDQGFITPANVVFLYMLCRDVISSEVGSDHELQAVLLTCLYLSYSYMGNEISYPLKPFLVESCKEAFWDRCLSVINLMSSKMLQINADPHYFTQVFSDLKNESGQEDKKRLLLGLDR
# DYRK1A inh: Dyrk1A (rat) kinase inhibition; ADP-Glo luminescence, NFATc1 peptide; actives 0.43% (n = 310,000); inhibition, % at 12.5 µM; Q63470; in the data active = inhibition above about 50%;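 also: plate controls were vehicle with enzyme for no effect and no enzyme for full effect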
# dFosB act-1: enhances mouse delta FosB homodimer DNA binding | P13346 | purified delta FosB, TAMRA-CDK5 oligo fluorescence polarization; percent of positive-control signal above neutral wells | activation, % at 25 µM | actives 0.99% (n = 340,000) | AID 493131;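 active = mean activation above about 17%, with every replicate also reaching it, limit read from the data, passing the limit was not always enough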
# esBAF inh: inhibitors of esBAF chromatin remodeling in mouse ES cells; Bmi1-luciferase knock-in reporter, 24 h; 100% = twice the neutral-well signal; reporter increase, % at 12.5 µM; actives 2% (n = 350,000); AID 602393; in the data active = activation above about 40%;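 also: 0% = median of the plate's neutral control wells and 100% = double that signal; a rise in the Bmi1 reporter signal indicates esBAF inhibition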
# SMARCA2 activ: SMARCA2 function activation, primary screen | MG213 cells, MMTV-luciferase reporter, dexamethasone, overnight | activation, % at 9.1 µM | actives 1% (n = 370,000); in the data active = activation above about 7.8%;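 also: 0% = vehicle wells and 100% = reference activator wells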
# dFosB act-2: delta FosB (mouse) homodimer activation. activation, % at 24.9 µM. purified delta FosB, TAMRA-CDK5 oligo fluorescence polarization; normalised: neutral wells 0, positive control 100. shares compounds with dFosB act-1. 2,400 tested, under 10 active;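 active = highest replicate activation at or above 34% and every replicate reaching that threshold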;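 also: higher polarization means more probe DNA bound by delta FosB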
# Active calls of the source: *; / = not tested or not shown; ! = not confirmed by another sample.
SMILES,Rtt109 HAT inh,CDK5 p35 inh,DYRK1A inh,dFosB act-1,esBAF inh,SMARCA2 activ,dFosB act-2
O=C(N=c1ccn(-c2nc3ccccc3nc2NS(=O)(=O)c2ccc(Cl)cc2)cc1)c1cccs1,-8,1,-7,31*,/,5,3
Cc1ccc(NC(=O)CCc2nnc3ccc(N4CCC5(CC4)OCCO5)nn23)nc1,-12,-2,5,-5,3,1,/
Cn1c(=O)c2c(SCC(=O)Nc3ccccc3F)nc(C3CC3)nc2n(C)c1=O,-9,1,-2,24*,-6,0,0
CO[C@@H]1CN(C)C(=O)c2cc(NC(C)=O)ccc2OC[C@@H](C)N(C(=O)CC2CC2)C[C@@H]1C,/,/,/,/,-3,/,/
Cc1cc(OCC(=O)N2CCC[C@@H]2C(=O)O)c2c(C)c(C)c(=O)oc2c1,5,1,-9,-3,-7,2,/
O=C(C[C@H]1CC[C@H]2[C@@H](COC[C@@H](O)CN2C(=O)c2ccccc2F)O1)NCc1ccc(Cl)c(Cl)c1,/,/,/,/,0,/,/
Cc1ccc(NC(=O)c2cc(-c3cc(Cl)ccc3O)n[nH]2)cc1C,-1,1,-1,22*,0,-5,4
CCCCn1c(N)c(N(CC(C)C)C(=O)c2cccc(S(=O)(=O)N3CCCCCC3)c2)c(=O)[nH]c1=O,13,0,10,39*,1,-2,-5
CCc1nc2ccc(C(=O)NCc3ccc(OC)cc3)cn2c1N(C)Cc1ccc(OC)cc1,/,/,/,/,2,-5,/
COc1ccc(-c2cc(NC=O)c3ncc(-c4ccc(OC)c(OC)c4)n3c2)cc1,/,/,/,/,-10,2,/
O=C(Cn1cnc2sc(-c3ccccc3)cc2c1=O)NCCc1ccccc1,-19,0,1,53*,/,-2,2
CCCCn1c(CN2C(=O)c3ccccc3C2=O)nc2ccccc2c1=O,5,2,-6,30*,-3,3,0
C/C(N)=C(/C#N)C(=O)CSc1nc2ccccc2c(=O)n1Cc1ccc(C)cc1,14,0,3,21*,/,0,5
CN(C)CCCNc1cc(-c2ccccc2)nc2cc(-c3cccc(F)c3)nn12,7,1,1,56*,-22,-1,2
CCOc1cc(/C=C2\SC(=O)N(c3ccc(O)cc3)C2=O)ccc1O,0,0,5,-18,8,1,/
Cc1cc(NC(=O)c2ccccc2)ncc1NC(=O)c1cccs1,0,1,-5,0,/,2,/
O=C(c1cccs1)N1CCN(Cc2ccccc2)CC1,-4,1,-3,6,/,-2,/
COc1ccccc1C(=O)Cc1ccccc1,-8,-1,-6,-2,23,1,/
Cc1ccc(S(=O)(=O)Nc2ccc3c(c2)CC(=O)N([C@@H](C)CO)C[C@H](C)[C@H](CN(C)CC2CCCCC2)O3)cc1,/,/,/,/,-2,/,/
CCC(=O)Nc1ccc(C(=O)CSc2nnc(-c3ccc(NS(=O)(=O)CC)cc3)o2)cc1OC,-2,0,-2,20*,/,0,0
C[C@@H]1CN([C@@H](C)CO)C(=O)c2cc(NC(=O)c3ccncc3)ccc2O[C@@H](C)CCCCO[C@H]1CN(C)S(=O)(=O)c1cn(C)cn1,/,/,/,/,0,/,/
COc1ccc(-c2csc(N)n2)cc1,-14,0,0,-4,/,2,/
CCOC(=O)N1CCN(S(=O)(=O)c2ccc(C(=O)N(CCCN(C)C)c3nc4ccc(CC)cc4s3)cc2)CC1,25,-2,1,32*,-14,2,1
C[C@@H]1CN([C@H](C)CO)C(=O)c2cc(NC(=O)Cc3ccccc3)ccc2O[C@H]1CN(C)Cc1ccc(Cl)c(Cl)c1,/,/,/,/,-1,/,/
CCC(C)C(NC(N)=O)C(=O)Nc1ccc(OCc2ccccc2)cc1 (centres undefined),-7,1,-10,43*,/,3,6
SMILES,Rtt109 HAT inh,CDK5 p35 inh,DYRK1A inh,dFosB act-1,esBAF inh,SMARCA2 activ,dFosB act-2
Nc1nonc1-c1nc2ccccc2n1CC(=O)Nc1ccccc1,-6,2,-8,33*,-2,-4,2
C=CCNc1oc(-c2ccc(OCC)cc2)nc1C#N,-5,-3,-2,-2,34,1,/
CC/C(=C(\c1ccccc1)c1ccc(OCCN(C)C)cc1)c1ccccc1,34,1,7,24*!,-3,-3,-1
c1ccc(-n2cc(CN3CCCC(CN4CCCC4)C3)c(-c3ccc4c(c3)OCO4)n2)cc1 (centres undefined),3,-1,-24,27*,-9,1,-6
CCC1(C)NC(=O)N(CC(=O)N2CCC(Cc3ccccc3)CC2)C1=O (centres undefined),11,2,/,-2,-8,1,/
CCN(CC)S(=O)(=O)c1cccc(C(=O)Nc2nc3cc4c(cc3s2)OCCO4)c1,/,0,6,23*,20,-4,-6
COc1cccc(-c2sc3ccccc3c2-c2ccc(OCCN3CCCCC3)cc2)c1,7,2,/,34*,-29,/,1
CCOC(=O)CSc1ncc(-c2ccccc2)cn1,-2,-7,-1,-10,/,-2,/
O=C1Nc2c(Br)cc(Br)c3cccc1c23,5,1,9,90*,/,-1,3
N#Cc1ccc(-c2ccc(OCC(=O)NCC(=O)Nc3ccc(F)c(F)c3F)cc2)cc1,2,-3,2,42*,-9,-2,7
Cc1ccc(COc2cccc(/C=N/NC(=O)c3nnn(-c4nonc4N)c3C)c2)cc1,21,1,-4,53*,36,-1,0
Cc1c(C(=O)N2CCCC(C(F)(F)F)C2)oc2ccccc12 (centres undefined),5,1,/,-8,8,-1,/
c1ccc(OCCCn2nnc(-c3cccnc3)n2)cc1,-2,-1,1,0,4,-2,/
COc1ccc(S(=O)(=O)N2CCOCC2)cc1NC(=O)c1cccc2c(=O)c(C)c(-c3ccccc3)oc12,-24,1,4,45*,0,-1,5
COc1cccc(C2c3c(oc4cc(C)c(C)cc4c3=O)C(=O)N2CCCN(C)C)c1 (centres undefined),11,3,16,38*,5,/,4
CC(=O)Nc1ccc(C(=O)CSc2nnnn2C)cc1,14,2,-3,-2,2,-1,/
